Source: paper PMC12214610

Target: Heat shock cognate 71 kDa protein (UniProt P11142)
Sequence (P11142 whole entry): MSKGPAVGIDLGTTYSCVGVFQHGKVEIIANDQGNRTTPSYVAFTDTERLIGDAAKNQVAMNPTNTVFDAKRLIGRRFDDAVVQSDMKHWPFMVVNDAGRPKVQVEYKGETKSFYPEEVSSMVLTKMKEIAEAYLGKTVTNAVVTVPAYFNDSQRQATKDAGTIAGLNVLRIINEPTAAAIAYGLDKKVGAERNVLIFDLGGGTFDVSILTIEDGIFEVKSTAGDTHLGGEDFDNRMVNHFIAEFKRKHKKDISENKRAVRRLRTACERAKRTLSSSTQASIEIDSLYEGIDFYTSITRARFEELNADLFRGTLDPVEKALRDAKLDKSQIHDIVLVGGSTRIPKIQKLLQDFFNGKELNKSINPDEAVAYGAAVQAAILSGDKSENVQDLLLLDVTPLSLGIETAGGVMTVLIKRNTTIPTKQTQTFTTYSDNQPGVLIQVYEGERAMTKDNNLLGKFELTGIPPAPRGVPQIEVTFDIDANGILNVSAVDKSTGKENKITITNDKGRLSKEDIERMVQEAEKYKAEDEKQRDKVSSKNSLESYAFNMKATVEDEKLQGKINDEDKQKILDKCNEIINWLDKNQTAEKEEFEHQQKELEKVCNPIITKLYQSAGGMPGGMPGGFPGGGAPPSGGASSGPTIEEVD

Chain of Glyceraldehyde-3-phosphate dehydrogenase, P04406 (P04406 whole entry): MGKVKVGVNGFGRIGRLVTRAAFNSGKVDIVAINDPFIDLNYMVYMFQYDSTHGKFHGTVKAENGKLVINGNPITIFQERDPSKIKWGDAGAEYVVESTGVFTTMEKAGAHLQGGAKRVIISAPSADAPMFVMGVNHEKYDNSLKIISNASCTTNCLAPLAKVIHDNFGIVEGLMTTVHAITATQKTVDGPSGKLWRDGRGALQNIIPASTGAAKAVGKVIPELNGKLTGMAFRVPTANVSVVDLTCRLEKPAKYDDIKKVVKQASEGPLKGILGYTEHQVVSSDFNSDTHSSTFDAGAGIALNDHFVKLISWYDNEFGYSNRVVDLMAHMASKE

Row | Substance | listed as a hit
1 | Thioredoxin, P10599 | yes
2 | Glyceraldehyde-3-phosphate dehydrogenase, P04406 | yes
3 | Heat shock 70 kDa protein 4L, O95757 | yes
